Laboratory results taken from the supplement of paper PMC12494721.
Structures can show the parent of a compound that is named as a salt.

Key:
Details in all cases: incubation time: 27 h, anaerobic, 37 °C;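 for the amine columns active = adjusted P below 0.05 in both replicates with a change the same way and a mean fold change under 0.8 or over 1.25; inactive = the rest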
[1] = test system: Clostridium sporogenes DSM 1664; experiment: growth (OD595) fold change vs plate DMSO controls (fold change (ratio)); higher = more growth
Procedure, shortened: (§1)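 To obtain OD, 595 nm absorbance readings were blank-subtracted, corrected for compound background using 20 µM compound solutions in water, and multiplied by a calibration factor of 5. They came from 96-well mGAM cultures grown anaerobically for 27 h at 37 °C and shaken before reading. Growth is the fold change relative to the median of plate DMSO controls. Two biological replicates were averaged, and fold changes above 1.5 were set to NA.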

Escherichia coli IAI1 [2] = experiment: as above
Procedure, shortened: as §1

[3] = test system: Klebsiella aerogenes DSM 30053; experiment: as above
Procedure, shortened: as §1

[4] = test system: Ruminococcus gnavus DSM 108212; experiment: as above
Procedure, shortened: as §1

[5] = test system: Klebsiella aerogenes DSM 30053; experiment: fold change of Histamine concentration vs plate DMSO controls (fold change (ratio)); higher = more amine produced, active = hit call of the paper (significant change in both replicates, either direction)
Procedure, shortened: (§2)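 Each value is the fold change relative to DMSO-only wells on the same plate. Four gut bacterial strains were grown anaerobically in mGAM at 37 °C for 27 h in 80 µL wells, starting at OD 0.1 before a 1:1 dilution, with compounds at 20 µM final (sweeteners 50 µM). Whole cultures were extracted with cold acetonitrile/methanol containing 0.1% formic acid, centrifuged, and amines were quantified by LC–triple-quadrupole MS (dynamic MRM) against external calibration curves with within-batch drift correction. Values are means of 2 biological replicates.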

[6] = test system: Clostridium sporogenes DSM 1664; experiment: fold change of Tryptamine concentration vs plate DMSO controls (fold change (ratio)); higher = more amine produced, active = hit call of the paper (significant change in both replicates, either direction)
Procedure, shortened: as §2

[7] = test system: Ruminococcus gnavus DSM 108212; experiment: as above
Procedure, shortened: as §2

Escherichia coli IAI1 [8] = experiment: fold change of Putrescine concentration vs plate DMSO controls (fold change (ratio)); higher = more amine produced, active = hit call of the paper (significant change in both replicates, either direction)
Procedure, shortened: as §2

[9] = test system: Klebsiella aerogenes DSM 30053; experiment: as above
Procedure, shortened: as §2

Escherichia coli IAI1 [10] = experiment: fold change of Cadaverine concentration vs plate DMSO controls (fold change (ratio)); higher = more amine produced, active = hit call of the paper (significant change in both replicates, either direction)
Procedure, shortened: as §2

[11] = test system: Klebsiella aerogenes DSM 30053; experiment: as above
Procedure, shortened: as §2

[12] = test system: Ruminococcus gnavus DSM 108212; experiment: fold change of 2-Phenylethylamine concentration vs plate DMSO controls (fold change (ratio)); higher = more amine produced, active = hit call of the paper (significant change in both replicates, either direction)
Procedure, shortened: as §2

Row | SMILES | growth [1] | growth (Escherichia coli IAI1 [2]) | growth [3] | growth [4] | fold change of Histamine concentration [5] | fold change of Tryptamine concentration [6] | fold change of Tryptamine concentration [7] | fold change of Putrescine concentration (Escherichia coli IAI1 [8]) | fold change of Putrescine concentration [9] | fold change of Cadaverine concentration (Escherichia coli IAI1 [10]) | fold change of Cadaverine concentration [11] | fold change of 2-Phenylethylamine concentration [12]
1 | Cc1nn(C)c(Oc2ccccc2)c1/C=N/OCc1ccc(C(=O)OC(C)(C)C)cc1 (20 µM) | 1.15 | 1.03 | 1.02 | 0.998 | 0.993 (inactive) | 0.918 (inactive) | 1.04 (inactive) | 1.02 (inactive) | 1.06 (inactive) | 0.987 (inactive) | 1.03 (inactive) | 0.974 (inactive)
2 | N[C@@H](Cc1ccc(O)c(O)c1)C(=O)O [Levodopa] (20 µM) | 1.09 | 0.977 | 0.989 | 0.94 | 1.05 (inactive) | 1.03 (inactive) | 1.03 (inactive) | 1 (inactive) | 1.02 (inactive) | 0.975 (inactive) | 0.997 (inactive) | 1.04 (inactive)
3 | CCc1c(C)[nH]c2c1C(=O)C(CN1CCOCC1)CC2 (configuration not stated) [Molindone hydrochloride] (20 µM) | 0.781 | 1.07 | 1 | 1.1 | 1.02 (inactive) | 1.02 (inactive) | 1.07 (inactive) | 1.03 (inactive) | 0.987 (inactive) | 0.906 (inactive) | 1.01 (inactive) | 1.08 (inactive)
4 | OC(CCN1CCCCC1)(c1ccccc1)C1CC2C=CC1C2 (configuration not stated) [Biperiden hydrochloride] (20 µM) | 1.01 | 1.01 | 1.17 | 0.975 | 0.911 (inactive) | 0.995 (inactive) | 0.916 (inactive) | 1.04 (inactive) | 0.999 (inactive) | 0.899 (inactive) | 1.01 (inactive) | 0.935 (inactive)
5 | CC1(C)O[C@@H]2C[C@H]3[C@@H]4C[C@H](F)C5=CC(=O)C=C[C@]5(C)[C@H]4[C@@H](O)C[C@]3(C)[C@]2(C(=O)CO)O1 [Flunisolide] (20 µM) | 0.942 | 0.993 | 1.03 | 0.998 | 0.949 (inactive) | 1.03 (inactive) | 1.19 (inactive) | 1.05 (inactive) | 1.05 (inactive) | 1.07 (inactive) | 1.09 (inactive) | 1.51 (inactive)
6 | CNC(=O)c1c(I)c(C(=O)NCC(=O)Nc2c(I)c(C(=O)O)c(I)c(C(=O)NCCO)c2I)c(I)c(N(C)C(C)=O)c1I [Ioxaglic acid] (20 µM) | 1.16 | 1.08 | 1.09 | 1.02 | 1.01 (inactive) | 0.978 (inactive) | 1.01 (inactive) | 1.05 (inactive) | 1.06 (inactive) | 1 (inactive) | 1.04 (inactive) | 0.982 (inactive)
7 | Cn1cc(C(=O)Nc2ccc(F)cc2-c2ccc(Cl)c(Cl)c2)c(C(F)F)n1 (20 µM) | 1.12 | 1 | 0.972 | 1.21 | 1.06 (inactive) | 1.01 (inactive) | 0.907 (inactive) | 1.01 (inactive) | 1.01 (inactive) | 0.998 (inactive) | 0.986 (inactive) | 0.931 (inactive)
8 | CCN(CC)CCc1nc(-c2ccccc2)no1 [Oxolamine citrate salt] (20 µM) | 1.13 | 0.976 | 0.968 | 1.01 | 1.04 (inactive) | 1.04 (inactive) | 1.03 (inactive) | 0.967 (inactive) | 1.01 (inactive) | 1.02 (inactive) | 0.987 (inactive) | 1.03 (inactive)
9 | COc1ccc2cc([C@H](C)C(=O)O)ccc2c1 [(S)-Naproxen] (20 µM) | 1.04 | 1.1 | 1.02 | 1.08 | 1.04 (inactive) | 0.983 (inactive) | 0.969 (inactive) | 1.06 (inactive) | 0.977 (inactive) | 1 (inactive) | 0.988 (inactive) | 0.899 (inactive)
10 | O=C(O)c1ccccc1OP(=O)(O)O [Fosfosal] (20 µM) | 0.91 | 1.01 | 1.01 | 1.17 | 0.997 (inactive) | 1.05 (inactive) | 1.03 (inactive) | 0.942 (inactive) | 1 (inactive) | 0.995 (inactive) | 0.995 (inactive) | 1.04 (inactive)
11 | Cc1cc(=O)oc2cc(O)ccc12 [Hymecromone] (20 µM) | 1.23 | 1.04 | 0.98 | 1.02 | 1.04 (inactive) | 1.06 (inactive) | 0.953 (inactive) | 1 (inactive) | 1.01 (inactive) | 0.999 (inactive) | 0.994 (inactive) | 0.95 (inactive)
12 | CC(C)c1nc(N(C)S(C)(=O)=O)nc(-c2ccc(F)cc2)c1/C=C/[C@@H](O)C[C@@H](O)CC(=O)O [Rosuvastatin] (20 µM) | 0.904 | 1.22 | 1.02 | 1.01 | 0.953 (inactive) | 1.03 (inactive) | 0.989 (inactive) | 1.06 (inactive) | 1 (inactive) | 0.951 (inactive) | 0.989 (inactive) | 1 (inactive)
13 | CNCCC=C1c2ccccc2CCc2ccccc21 [Nortriptyline hydrochloride] (20 µM) | 1.11 | 0.972 | 0.974 | 1.28 | 1.09 (inactive) | 1.06 (inactive) | 0.993 (inactive) | 0.975 (inactive) | 1.02 (inactive) | 1.04 (inactive) | 0.989 (inactive) | 1.03 (inactive)
14 | CC(c1cc2ccccc2s1)N(O)C(N)=O (configuration not stated) [Zileuton] (20 µM) | 1.11 | 0.91 | 0.978 | 1.01 | 1.06 (inactive) | 0.987 (inactive) | 1.03 (inactive) | 0.86 (inactive) | 1.01 (inactive) | 1 (inactive) | 0.98 (inactive) | 1.07 (inactive)
15 | CCCCCOC(=O)Nc1nc(=O)n([C@@H]2O[C@H](C)[C@@H](O)[C@H]2O)cc1F [Capecitabine] (20 µM) | 1.12 | 0.991 | 1.07 | 0.98 | 0.921 (inactive) | 0.982 (inactive) | 1.03 (inactive) | 0.993 (inactive) | 0.99 (inactive) | 1.01 (inactive) | 1 (inactive) | 1.06 (inactive)
16 | C[C@@H]1[C@H](O)[C@@H](C)/C=C/C=C/C=C/C=C/C=C/C=C/C=C/[C@H](O[C@@H]2O[C@H](C)[C@@H](O)[C@H](N)[C@@H]2O)C[C@@H]2O[C@](O)(C[C@@H](O)C[C@@H](O)[C@H](O)CC[C@@H](O)C[C@@H](O)CC(=O)O[C@H]1C)C[C@H](O)[C@H]2C(=O)O [Amphotericin B] (20 µM) | 0.881 | 1.01 | 0.982 | 0.469 | 1.01 (inactive) | 0.985 (inactive) | 1.09 (inactive) | 1.23 (inactive) | 0.957 (inactive) | 1.09 (inactive) | 1.14 (inactive) | 1.25 (inactive)
17 | CCn1cc(C(=O)O)c(=O)c2cc(F)c(N3CCNCC3)nc21 [Enoxacin] (20 µM) | 0.0582 | 0.0418 | 0.246 | 1.01 | 0.228 (active) | 0.0679 (active) | 0.892 (inactive) | 0.878 (inactive) | 1.19 (inactive) | 0.269 (active) | 0.961 (inactive) | 0.905 (inactive)
18 | Cn1c(NCCN(CCO)CCCc2ccc([N+](=O)[O-])cc2)cc(=O)n(C)c1=O [Nifekalant] (20 µM) | 1.11 | 1.06 | 1.08 | 1.22 | 0.994 (inactive) | 1.01 (inactive) | 1.01 (inactive) | 1.04 (inactive) | 1.02 (inactive) | 0.971 (inactive) | 1.01 (inactive) | 0.997 (inactive)
19 | COc1ccc2[nH]cc(CCNC(C)=O)c2c1 [Melatonin] (20 µM) | 0.916 | 0.932 | 1.06 | 0.789 | 0.94 (inactive) | 1.03 (inactive) | 1.01 (inactive) | 0.98 (inactive) | 0.999 (inactive) | 0.999 (inactive) | 1 (inactive) | 0.98 (inactive)
20 | CC(C)(Oc1ccc(C2CC2(Cl)Cl)cc1)C(=O)O (configuration not stated) [Ciprofibrate] (20 µM) | 0.861 | 0.88 | 0.891 | 0.992 | 1.01 (inactive) | 1.04 (inactive) | 0.951 (inactive) | 1.01 (inactive) | 1 (inactive) | 1.03 (inactive) | 0.992 (inactive) | 0.949 (inactive)
21 | CC(C)c1ccc2oc3nc(N)c(C(=O)O)cc3c(=O)c2c1 [Amlexanox] (20 µM) | 0.911 | 1.2 | 1.05 | 0.857 | 0.877 (inactive) | 1.07 (inactive) | 1.03 (inactive) | 1.1 (inactive) | 0.984 (inactive) | 0.957 (inactive) | 1.03 (inactive) | 1.02 (inactive)
